Bioassay records deposited in PubChem by National Center for Advancing Translational Sciences (NCATS).
An excerpt weighted towards active compounds, which were near 9.2% of everything screened.
Rab9 promoter act: Rab9 promoter activation; 320,000 tested, 2.8% active; Huh7 Rab9 promoter-luciferase reporter, luminescence, 24 h; Potency, µM (doses to about 9.22 µM), without a hit: at the top dose activation, negative = inhibition, usual class: activators; also: % of control where 0% means no effect; nearly all actives have a fitted effect of over 60% in size
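Promoter activation is measured as luciferase luminescence in Huh7 cells stably transfected with a Rab9 promoter–luciferase construct, following 24 h compound exposure at 37 °C and 10 min reagent incubation at ambient temperature.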
FLuc counter: firefly luciferase modulation, counter-screen for miR-21 project. AID 588342. 360,000 tested, 6.9% active. Potency, µM (highest dose often 57.5 µM), for inactives: at the top dose activity change, negative = inhibition, hits mostly inhibitors. P08659. purified FLuc, Km substrates, luminescence inhibition;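 also: plate controls were vehicle for no effect and reference inhibitor for full effect; nearly all actives have a fitted effect of over 55% in size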
Target sequence (P08659 whole entry, looked up): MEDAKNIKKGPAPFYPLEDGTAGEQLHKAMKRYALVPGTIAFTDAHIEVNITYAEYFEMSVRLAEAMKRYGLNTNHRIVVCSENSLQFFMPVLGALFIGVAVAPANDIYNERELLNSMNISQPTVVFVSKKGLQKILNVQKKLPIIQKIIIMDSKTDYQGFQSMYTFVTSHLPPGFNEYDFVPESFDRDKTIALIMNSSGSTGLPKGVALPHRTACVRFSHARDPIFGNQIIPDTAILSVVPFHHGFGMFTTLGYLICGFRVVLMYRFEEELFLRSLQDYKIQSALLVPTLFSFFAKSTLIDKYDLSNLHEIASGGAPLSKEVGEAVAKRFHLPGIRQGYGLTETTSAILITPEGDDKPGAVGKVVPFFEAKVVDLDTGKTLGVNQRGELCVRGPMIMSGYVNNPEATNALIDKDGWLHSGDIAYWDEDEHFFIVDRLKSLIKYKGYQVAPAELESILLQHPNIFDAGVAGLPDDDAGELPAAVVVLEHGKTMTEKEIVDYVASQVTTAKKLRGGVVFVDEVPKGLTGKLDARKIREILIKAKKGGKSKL
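Purified P. pyralis luciferase, 10 nM final, with Km-level 10 uM D-luciferin and 10 uM ATP in 50 mM Tris acetate pH 7.5, 10 mM Mg acetate, 0.01% Tween-20, 0.05% BSA; 6-point qHTS titration about 60 µM downward; luminescence read.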
ELG1 genotox: induces genotoxicity in HEK293T cells with luciferase-tagged ELG1; HEK293T ELG1-luciferase reporter, luminescence, 16 h; Potency, µM (series often up to 46 µM), inactives show at the highest dose activity change, positive = activation, actives largely listed as activators; 330,000 tested, 1.3% active; also: % of control where 0% means no effect; nearly all actives have a fitted effect of over 60% in size
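Genotoxic stress is detected as increased luminescence from luciferase-tagged ELG1 in HEK293T cells, measured with ONE-Glo after a 16 hr treatment at 37 °C.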
NPC1 promoter act: NPC1 promoter activation; 320,000 tested, 2.4% active; Potency, µM (titrated, usually from 9.22 µM), for inactives: at the highest dose activation, usual class: activators; Huh7 NPC1 promoter luciferase reporter, 24 h; also: % of control where 0% means no effect; nearly all actives have a fitted effect of over 60% in size
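Huh7 cells stably carrying NPC1 promoter–luciferase, plated in Opti-MEM with 10% FBS for 2 h, were exposed to compound in DMSO for 24 h at 37 °C; luciferase reagent was added for 10 min and luminescence read.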
SMN2 splice enh: increases expression of the SMN2 splice variant. 210,000 tested, 2.8% active. AID 1458. HEK293 SMN2-luciferase splicing reporter, luminescence, 30-36 h. Potency, µM (doses to about 46.1 µM), inactives show top-dose activity change, positive = activation, usual class: activators; also: % of control where 0% means no effect; nearly all actives have a fitted effect of over 55% in size
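HEK293 cells carry an SMN2 […]–luciferase reporter in which exon 7 inclusion puts luciferase in frame. Cells were plated 10-12 h before compound addition, then incubated 30-36 h at 37C. ONE-Glo luminescence was read; sodium butyrate at 4.5 mM final served as control.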
ELG1 DNA repair: inhibitors of ELG1-dependent DNA repair in HEK293T cells. Potency, µM (titrated, usually from 46.1 µM), without a hit: top-dose activity change, negative = inhibition, actives largely listed as inhibitors. AID 504467. HEK293T ELG1-luciferase reporter, luminescence, 16 h; DNA damage induced by 5-fluorouridine. 330,000 tested, 2.3% active; also: % is scaled to controls: 0 for no effect and ±100 for the full control effect; nearly all actives have a fitted effect of over 55% in size
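Reporter activity after DNA damage by 5-fluorouridine is monitored. Compound-treated cells incubate 16 hr at 37 °C, then ONE-Glo is added for 30 min before luminescence reading.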
An asterisk follows results filed as active; ? = inconclusive; nt = not tested or not shown; [ ] = dose if it differs, or a comment. Calls follow the shape of the dose curve; as a rule, active = well fitted curve in the direction sought with a large enough effect; inconclusive = small, poorly fitted or top-dose-only effect, or another doubt; inactive = no such curve, though single readings can be large; an effect the other way counts as inactive or inconclusive. Potency is read from the fitted curve at half-maximal effect.

SMILES	Rab9 promoter act	FLuc counter	ELG1 genotox	NPC1 promoter act	SMN2 splice enh	ELG1 DNA repair
CCn1c(C(=O)N2CCCC(C(=O)NCCc3ccc(C)cc3)C2)cc2sccc21 (stereo not drawn)	5%	-1%	-12%	-2%	-28%	18µM*
COCCn1c(=O)[nH]c(=O)c2c1nc(-c1ccc(-c3ccc(Cl)cc3[N+](=O)[O-])o1)n2Cc1ccccc1	-2%	-1%	-13%	-3%	?	13µM*
COc1ccc(-c2cnnn2-c2ccc(NC(=O)c3ccccc3OC)cc2)cc1	nt	-4%	nt	nt	nt	nt
COc1ccc(CC(=O)Oc2ccc(C)cc2Br)cc1S(=O)(=O)N1CCOCC1	-3%	4%	2%	1%	nt	17%
CC(C)CCNC(=O)C(=O)Nc1ccccc1	1.6µM*	?	?	3.5µM*	?	?
N#C/C(=C\c1cc2ccccc2nc1N1CCCCC1)C(N)=O	4%	-1%	2%	-1%	1%	-9%
COCCCNC(=O)c1c(N)n(/N=C/c2ccccn2)c2nc3ccccc3nc12	0%	0%	2%	1%	-33%	4.6µM*
O=C(CCl)NC(Cc1c[nH]c2ccc(OCc3ccccc3)cc12)C(=O)O (stereo not drawn)	-3%	-8%	6%	-4%	nt	5%
COc1ccccc1NC(=O)/C=C1\NC(=O)CS1	1%	-15%	5%	-2%	22%	15%
Cc1ccc(NC(=O)Cc2nc(CSc3nnc(-c4ccc5c(c4)OCO5)o3)cs2)cc1	?	8.5µM*	4%	?	1%	?
CCCN1CCN(C(=O)Cn2c(-c3cccs3)cc3ccccc32)CC1	nt	-1%	nt	nt	nt	nt
Cc1cc(C)[n+]2[nH]c(N)c(N=Nc3ccccc3)c2n1	7%	15µM*	0%	9%	nt	?
O=C(CSc1nnc(NC(=O)NC2CCCCC2)s1)Nc1ccccc1F	nt	3µM*	nt	nt	nt	nt
COc1ccccc1N1CCN(C(=O)CSc2nc(-c3ccc(C(C)C)cc3)no2)CC1	nt	2.1µM*	nt	nt	nt	nt
Cc1ccc(N=c2ssnc2Cl)cc1	7%	21µM*	-7%	1%	-11%	?
CC(C)NC(=O)N1CC[C@@]2(CCCN(C(=O)c3ccncc3)C2)C1	nt	nt	nt	nt	-2%	nt
c1ccc(-c2nc(NCC3CCCO3)c3ccccc3n2)nc1 (stereo not drawn)	-3%	2%	-14%	-5%	-56%	18µM*
Cc1cccc(-n2ncc3c(N4CCN(c5ccccc5)CC4)ncnc32)c1	nt	-2%	nt	nt	nt	nt
O=C(CCN1CCN(CCO)CC1)Nc1ccc(C2CCCC2)cc1	-3%	4%	2%	-9%	-17%	-9%
C/C(=N\NS(=O)(=O)c1ccc(C)c([N+](=O)[O-])c1)c1ccc2c(c1)OCO2	-10%	11µM*	0%	2%	nt	17%
CCC(CC)NC(=O)c1cccc(NC(=O)C(C)C)c1	-1%	0%	-1%	-1%	?	6%
Cc1ccc(Nc2ncccc2C(N)=O)cc1[N+](=O)[O-]	3.5µM*	12µM*	?	?	14µM*	?
c1ccc(Cn2ccc(-c3cnc(-c4ccccc4)s3)n2)cc1	1.1µM*	1.9µM*	?	1.4µM*	nt	?
CC(/C=N/NC(=O)NC1CCCCC1)=C\c1ccccc1	18%	?	10%	14%	24%	6%
CC#CCN1c2ccccc2[C@]23C[C@@H](C(=O)OC)N(S(=O)(=O)c4ccc(C)cc4)C2=NC(C(=O)OC)=C(C(=O)OC)[C@H]13	nt	nt	nt	nt	1%[9.22 µM]	nt
O=C(NCCc1csc(-c2cccnc2)n1)c1cccs1	2%	?	-4%	0%	-1%	?
CC(C)CC(=O)Nc1nc2nc(-c3ccccc3)cc(=O)n2[nH]1	nt	?	nt	nt	-2%	nt
O=C(c1ccccc1)c1ccc(Sc2ccc([N+](=O)[O-])cc2)cc1	-14%	-1%	-4%	-6%	nt	12µM*
